{"source": "PubChem BioAssay (NCI)", "note": "This is part of a sample that, as a whole, favours compounds with a hit. Of some 83,000 tested, about 20% had one in any assay.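 Plates (96-well) were seeded with cells, treated with compound at one concentration, and incubated for 48 hours before percent growth was determined.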 Activity calls are given as the source filed them. Rule for the calls: active = growth percent below 10; inactive = the rest."}
{"tested_on": "MDA-MB-468 breast", "assay": "NCI-60 one-dose screen, 48 h (100 = growth as untreated, 0 = no growth, -100 = all killed)", "settings": "10 µM unless noted"}
{"smiles": "COc1ccc(Cn2cc3c(c2-c2ccccc2)CCCc2cnoc2-3)cc1[N+](=O)[O-]", "growth": "40.4% (inactive)"}
{"smiles": "C[C@@H](CO)[C@@H]1CCC=C2CC[C@]3(C)[C@H](CC[C@@H]4[C@@]5(C)CCCNC(C)(C)[C@@H]5CC[C@]43C)[C@H]21", "growth": "-15.2% (active)"}
{"smiles": "COc1cc(C(=O)n2nc(N3CCOCC3)c3cc(-n4cccc4)ccc32)cc(OC)c1OC", "growth": "49.2% (inactive)"}
{"smiles": "Cc1ccc(N(CC(=O)Nc2ccc(S(=O)(=O)N3CCC(N4CCCC4)CC3)cc2)S(=O)(=O)c2ccc(Cl)cc2)cc1", "growth": "-19.6% (active)"}
{"smiles": "CCOC(=O)c1nn(-c2ccc(S(N)(=O)=O)cc2)c2nc(C)cc(=O)n12", "growth": "99% (inactive)"}
{"smiles": "COc1cc2oc(-c3cccc(N)c3)cc(=O)c2c(OC)c1OC", "growth": "99.9% (inactive)"}
{"smiles": "O=C1/C(=C/c2ccccc2O)CC/C1=C\\c1ccccc1O", "growth": "34.3% (inactive)"}
{"smiles": "CN(C)c1ccc(N=C2C=CC(=O)C=C2)cc1", "growth": "12.5% (inactive)"}
{"smiles": "COC(=O)C1C(O)C(C)C(O)C(C)C=C(C)C2=C3C(=C(C)C(=O)c4c(O)c(c(C)c(OC(C)=O)c43)NC(=O)C(C)=C/C=C\\C(C)C(O)C(C)C1O)OCO2", "note": "(stereo not given)", "growth": "106% (inactive)"}
{"smiles": "Nc1ccn(C2OC(CO)C(O)C2F)c(=O)n1", "note": "(stereo not given)", "growth": "96.3% (inactive)"}
{"smiles": "C#C[C@]1(O)CC[C@H]2[C@@H]3CC=C4c5sc(Nc6nc(C)cc(OC)n6)nc5CC[C@]4(C)[C@H]3CC[C@@]21C", "growth": "63.1% (inactive)"}
{"smiles": "CCOC(=O)CSc1nc2sc3c(c2c(=O)n1-c1ccc([N+](=O)[O-])cc1)CCCCC3", "growth": "56.6% (inactive)"}
{"smiles": "ClCC(Cl)[C@@H]1CC2C=CC1C2", "note": "(stereo not given in full)", "growth": "96% (inactive)"}
{"smiles": "O=c1oc2ccc(F)cc2c(=O)n1-c1ccc(Cl)cc1F", "growth": "-1.59% (active)"}
{"smiles": "COc1ccc(-c2nn(Cc3ccccc3)c3c2-c2oncc2CC3)cc1OC", "growth": "99.9% (inactive)"}
{"smiles": "Cc1ccc(-c2c3c(N)nc(-c4ccncc4)nc3nc3c2c(C)nn3-c2ccccc2)cc1", "growth": "43.6% (inactive)"}
{"smiles": "NC(=O)C1=C[C@H]2[C@H]3C=C[C@@]2(O)C(=O)O[C@@H]3O1", "growth": "-5.42% (active)"}
{"smiles": "O=C(Nc1ccc(OS(=O)(=O)Cc2ccccc2)cc1)C12CC3CC(CC(C3)C1)C2", "growth": "66.6% (inactive)"}
{"smiles": "CCCCCCCOc1cccc(/C=C2/C(=O)N=C3SCCCN32)c1", "growth": "56.8% (inactive)"}
{"smiles": "CC(C)CCOc1ccc(-c2n[nH]c(C(F)(F)F)c2-c2cncc(C#N)c2)c(O)c1", "growth": "-26.4% (active)"}
{"smiles": "COC(=O)[C@H](Cc1cn(C)cn1)NC(=O)[C@H](C)NC(=O)Nc1cc(C(F)(F)F)cc(C(F)(F)F)c1", "growth": "-82.8% [100 µM] (active)"}
{"smiles": "COc1cc(C2=C(c3cn(C)c4ccccc34)COC2=O)cc(OC)c1OC", "growth": "16% (inactive)"}
{"smiles": "COc1ccc(-c2nc3cc(C(=O)NC4CCCCC4)ccc3n2C2CCCCC2)cc1", "growth": "109% (inactive)"}
{"smiles": "O=C(N/N=C/c1ccccc1O)c1ccccc1O", "growth": "17% (inactive)"}
{"smiles": "Cc1cccc2c(=O)c3c(sc12)c(NCCN)nc1ccccc13", "growth": "-57.3% (active)"}
{"smiles": "CC(=O)N1N=C(c2cccc(Nc3ccncc3)c2)CC1c1ccc2c(c1)OCO2", "note": "(stereo not given)", "growth": "85.5% (inactive)"}
{"smiles": "COC(=O)c1ccc2cc(OC)c(OC)cc2c1", "growth": "98.6% (inactive)"}
{"smiles": "COC1=CC(c2ccc[nH]2)=N/C1=C\\c1[nH]c(C)c(C(=O)Oc2ccccc2)c1C", "growth": "-82.9% (active)"}
{"smiles": "Nc1c(C(=O)Nc2cccc(Cl)c2)sc2ncc(Br)cc12", "growth": "94.1% (inactive)"}
{"smiles": "Cc1ccsc1C(NC(=O)c1ccccc1)c1cc(Cl)c2cccnc2c1O", "note": "(stereo not given)", "growth": "4.52% (active)"}
{"smiles": "CN(C)CCC(=O)c1c[nH]c2ccccc12", "growth": "106% (inactive)"}
{"smiles": "Cc1ccc(C(=O)Nc2ccc(Cl)cc2C(=O)NCc2ccccc2)cc1", "growth": "83% (inactive)"}
{"smiles": "COc1cccc2c1O/C(=C\\c1ncc([N+](=O)[O-])n1C)C2=O", "growth": "19% (inactive)"}
{"smiles": "COc1c(O)cc2oc3cc(O)c(CC=C(C)C)c(O)c3c(=O)c2c1CC=C(C)C", "growth": "71.2% (inactive)"}
{"smiles": "COC(=O)c1c(C)nc(C)c2c1C(=O)C(Br)=C(NCCCCO)C2=O", "growth": "29.5% (inactive)"}
{"smiles": "S=C(c1ccc2c(c1)OCO2)N1CCN(c2ccccc2Cl)CC1", "growth": "80.8% (inactive)"}
{"smiles": "Cc1cc(Cl)nc(N2CCN(CCNc3ccnc4cc(Cl)ccc34)CC2)n1", "growth": "4.38% (active)"}
{"smiles": "O=C1/C(=C/c2ccc(O)cc2)Cc2ccc(Cl)cc21", "growth": "65% (inactive)"}
{"smiles": "N#CC(Cc1cccc2ccccc12)c1cc2ccccc2[nH]1", "note": "(stereo not given)", "growth": "93.2% (inactive)"}
{"smiles": "N#Cc1c(N)n2c(nc1=Nc1ccc([N+](=O)[O-])cc1)sc1cc(Cl)ccc12", "growth": "79.5% (inactive)"}
